The panel holds about 79,000 compounds, 15% with a hit somewhere; the sample as a whole holds those more often. Calls of active or inactive are those of the source. No stated cut-off is given here; in the data, active means growth inhibition above about 70%; inactive means the rest.
Key:
[1] = NCI Yeast Anticancer Drug Screen. Data for the rad52 strain (AID 147);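 further: 0% = growth of vehicle-treated control cultures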; conditions: S. cerevisiae rad52 mutant growth inhibition, stronger effect = higher value
Procedure, shortened: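 Vehicle-treated cultures served as the reference for growth inhibition of compound-exposed yeast bearing a DNA repair mutation.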

[2] = NCI Yeast Anticancer Drug Screen. Data for the wt1 strain (AID 149);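 further: 0% = growth of vehicle-treated wt1 cultures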; conditions: S. cerevisiae wt1 strain (SPY 50644) growth inhibition, stronger effect = higher value
Procedure, shortened: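 Measured: growth of wt1 yeast under compound versus vehicle treatment, reported as inhibition.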

[3] = NCI Yeast Anticancer Drug Screen. Data for the rad50EPP+ strain (AID 151);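 further: 0% = growth of vehicle-treated control cultures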; conditions: S. cerevisiae rad50 mutant strain, stronger effect = higher value
Procedure, shortened: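 In this screen, rad50EPP+ yeast were exposed to compounds. Growth inhibition was scored against vehicle-treated controls.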

[4] = NCI Yeast Anticancer Drug Screen. Data for the mgt1 strain (AID 153); conditions: S. cerevisiae mgt1 mutant growth inhibition, stronger effect = higher value
Procedure, shortened: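 mgt1 strain exposed; growth vs vehicle control recorded as inhibition.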

[5] = NCI Yeast Anticancer Drug Screen. Data for the rad50 strain (AID 155);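 further: 0% = growth of vehicle-only cultures of the same strain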; conditions: S. cerevisiae rad50 strain growth inhibition, stronger effect = higher value
Procedure, shortened: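 Growth of the mutant yeast was measured after compound exposure and referenced to vehicle-treated cultures.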

[6] = NCI Yeast Anticancer Drug Screen. Data for the mec2-1 strain (AID 157); conditions: S. cerevisiae mec2-1 strain, stronger effect = higher value
Procedure, shortened: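 Vehicle-treated cultures served as reference for growth inhibition of compound-exposed mec2-1 yeast.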

[7] = NCI Yeast Anticancer Drug Screen. Data for the rad14 strain (AID 159);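 further: 0% = growth of vehicle-treated control cultures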; conditions: S. cerevisiae rad14 strain growth inhibition, stronger effect = higher value
Procedure, shortened: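 Here, inhibition of yeast growth was measured after compound exposure, using a strain with a genetic defect in DNA damage repair and vehicle-treated cultures as the reference.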

[8] = NCI Yeast Anticancer Drug Screen. Data for the sgs1 mgt1 strain (AID 161);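 further: 0% = growth of cultures given vehicle only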; conditions: S. cerevisiae sgs1 mgt1 strain, stronger effect = higher value
Procedure, shortened: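 Test agents were incubated with a DNA-repair-mutant yeast strain. Growth was then read and compared against vehicle-treated controls.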

[9] = NCI Yeast Anticancer Drug Screen. Data for the CLN2oe strain (AID 163);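 further: 0% = growth of vehicle-only control cultures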; conditions: S. cerevisiae CLN2oe strain, stronger effect = higher value
Procedure, shortened: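 Inhibition relative to vehicle-treated yeast is reported. Cells: strain with genetic alteration in cell-cycle control, grown with compound.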

[10] = NCI Yeast Anticancer Drug Screen. Data for the cln2 rad14 strain (AID 165);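 further: 0% = growth equal to vehicle treated cultures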; conditions: S. cerevisiae cln2 rad14 strain, stronger effect = higher value
Procedure, shortened: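 Each compound was tested on cln2 rad14 yeast. Inhibition of growth was calculated against vehicle-exposed controls.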

[11] = NCI Yeast Anticancer Drug Screen. Data for the bub3 strain (AID 167); conditions: S. cerevisiae bub3 mutant strain, stronger effect = higher value
Procedure, shortened: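 Whole-cell yeast assay. The mutant strain was incubated with compounds, and growth inhibition was determined by comparison with vehicle-treated cells.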

[12] = NCI Yeast Anticancer Drug Screen. Data for the wt2 strain (AID 169);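 further: 0% = growth of vehicle-treated yeast cultures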; conditions: S. cerevisiae wt2 strain growth inhibition, stronger effect = higher value
Procedure, shortened: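 Inhibition of yeast growth was determined after compound treatment, normalised to controls receiving only vehicle.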

[13] = NCI Yeast Anticancer Drug Screen. Data for the mlh1 strain (AID 171);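 further: 0% = growth of vehicle-treated control cultures of the same strain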; conditions: S. cerevisiae mlh1 strain growth inhibition, stronger effect = higher value
Procedure, shortened: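 Vehicle-normalised growth inhibition of a repair- or checkpoint-altered yeast strain following compound treatment.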

[14] = NCI Yeast Anticancer Drug Screen. Data for the sgs1 strain (AID 173);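 further: 0% = growth of vehicle-only control cultures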; conditions: S. cerevisiae sgs1 mutant, stronger effect = higher value
Procedure, shortened: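 Screen format: yeast with repair or checkpoint alterations, compound exposure, growth read relative to vehicle.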

[15] = NCI Yeast Anticancer Drug Screen. Data for the mlh1 rad18 strain (AID 175); conditions: S. cerevisiae mlh1 rad18 strain growth inhibition, stronger effect = higher value
Procedure, shortened: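 Vehicle-treated cultures served as the reference for growth inhibition in a yeast strain carrying DNA damage repair alterations exposed to each compound.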

[16] = NCI Yeast Anticancer Drug Screen. Data for the rad18 strain (AID 177); conditions: S. cerevisiae rad18 mutant growth inhibition, stronger effect = higher value
Procedure, shortened: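 Test articles were incubated with altered yeast defective in DNA damage repair. Results are given as inhibition of growth versus vehicle.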

[17] = at 5.0 µM (retest, dose inferred, filed as 0.5)
[18] = at 50.0 µM (retest, dose inferred, filed as 5.0)

Measured: growth inhibition

CC(C)Cc1ncc(CCCN=C(N)N)[nH]c1=O
inactive: [1]; at 1.2 µM -7% | [1]; at 3.7 µM -10% | [1]; at 11.0 µM -5% | [1]; at 33.0 µM -1% | [1]; at 100.0 µM -5% | [2]; at 1.2 µM 0% | [2]; at 3.7 µM 1% | [2]; at 11.0 µM 4% | [2]; at 33.0 µM 3% | [2]; at 100.0 µM 6% | [3]; at 1.2 µM -2% | [3]; at 3.7 µM -13% | [3]; at 11.0 µM 0% | [3]; at 33.0 µM 9% | [3]; at 100.0 µM 9% | [4]; at 1.2 µM -2% | [4]; at 3.7 µM -5% | [4]; at 11.0 µM -3% | [4]; at 33.0 µM -6% | [4]; at 100.0 µM -6% | [5]; at 1.2 µM -14% | [5]; at 3.7 µM -19% | [5]; [17] -5% | [5]; at 11.0 µM -21% | [5]; at 33.0 µM -20% | [5]; [18] 4% | [5]; at 100.0 µM 2% | [6]; at 1.2 µM -4% | [6]; at 3.7 µM -2% | [6]; [17] 3% | [6]; at 11.0 µM -3% | [6]; at 33.0 µM -5% | [6]; [18] 49% | [6]; at 100.0 µM -3% | [7]; at 1.2 µM 0% | [7]; at 3.7 µM 1% | [7]; at 11.0 µM 15% | [7]; at 33.0 µM 11% | [7]; at 100.0 µM -2% | [8]; [17] 1% | [8]; [18] 38% | [9]; at 1.2 µM -4% | [9]; at 3.7 µM -5% | [9]; at 11.0 µM -13% | [9]; at 33.0 µM -11% | [9]; at 100.0 µM -7% | [10]; [17] -7% | [10]; [18] 38% | [11]; at 1.2 µM -9% | [11]; at 3.7 µM -6% | [11]; [17] -6% | [11]; at 11.0 µM -10% | [11]; at 33.0 µM -14% | [11]; at 100.0 µM -14% | [12]; at 1.2 µM 6% | [12]; at 3.7 µM 12% | [12]; at 11.0 µM 15% | [12]; at 33.0 µM 17% | [12]; at 100.0 µM 14% | [13]; at 1.2 µM -11% | [13]; at 3.7 µM -6% | [13]; at 11.0 µM -6% | [13]; at 33.0 µM -4% | [13]; at 100.0 µM -1% | [14]; at 1.2 µM -13% | [14]; at 3.7 µM -12% | [14]; at 11.0 µM -6% | [14]; at 33.0 µM -3% | [14]; at 100.0 µM -8% | [15]; [17] 2% | [15]; [18] 55% | [15]; at 50.0 µM 33.4% | [16]; at 1.2 µM -7% | [16]; at 3.7 µM -2% | [16]; at 11.0 µM -5% | [16]; at 33.0 µM -8% | [16]; at 100.0 µM -6%
active: [5]; at 50.0 µM 82.8% | [6]; at 50.0 µM 77.8% | [8]; at 50.0 µM 84.2% | [10]; at 50.0 µM 74.5% | [11]; [18] 91% | [11]; at 50.0 µM 81.8%
